# Laboratory results taken from the antibiotic and cytotoxicity screens of Wong et al. (2023).
# Screen size: about 39,000 compounds; about 1,500 (3.8%) were called active. The entries come from a sample that favours actives as a whole.
# System: HSkMC (human skeletal muscle cells)
# Assay: cytotoxicity call (relative viability < 0.9)
# Details: 10 µM
row,SMILES,cytotoxicity call
1,C[C@@H]1CCCCO[C@@H](CN(C)Cc2ccncc2)[C@H](C)CN([C@H](C)CO)C(=O)c2cc(NC(=O)Cc3ccccc3)ccc2O1,inactive
2,COc1ccc(S(=O)(=O)Nc2ccc3c(c2)C(=O)N([C@H](C)CO)C[C@@H](C)[C@H](CN(C)Cc2ccc(Cl)c(Cl)c2)OCCCC[C@@H](C)O3)cc1,inactive
3,N[C@H]1CCN(c2ccc(C(F)(F)F)cn2)C1,inactive
4,COc1ccc(NC(=O)Nc2ccc3c(c2)CC(=O)N([C@@H](C)CO)C[C@H](C)[C@H](CN(C)C(=O)Nc2cccc4ccccc24)O3)cc1,inactive
5,O=C(Nc1cc(Cl)ccc1Cl)c1cc(Br)ccc1NS(=O)(=O)c1ccc(Cl)c([N+](=O)[O-])c1,inactive
6,C[C@H](CO)N1C[C@H](C)[C@H](CN(C)Cc2ccc(Cl)c(Cl)c2)Oc2ccc(NC(=O)Cc3ccccc3)cc2CC1=O,inactive
7,CCC(C)(C)c1ccc(CC(C)CN2CC(C)OC(C)C2)cc1.Cl (configuration not stated),inactive
8,C[C@H]1CN([C@@H](C)CO)C(=O)Cc2cc(NC(=O)Nc3ccc(C(F)(F)F)cc3)ccc2O[C@@H]1CN(C)CC1CCCCC1,active
9,C[C@H]1CN([C@@H](C)CO)C(=O)c2cccc(NS(C)(=O)=O)c2O[C@@H]1CN(C)S(=O)(=O)c1ccccc1,inactive
10,CO[C@@H]1CN(C)C(=O)c2cc(NS(=O)(=O)CC(F)(F)F)ccc2OC[C@@H](C)N(C(=O)NC(C)C)C[C@@H]1C,inactive
11,CC(C)C#Cc1ccc2c(c1)O[C@H](CN(C)C(=O)Cc1ccccn1)[C@H](C)CN([C@H](C)CO)S2(=O)=O,inactive
12,COc1ccc(-c2cnc3c(c2)C(=O)N([C@@H](C)CO)C[C@H](C)[C@H](CN(C)C(=O)Cc2ccccn2)O3)cc1,inactive
13,C[C@H]1CCCCO[C@H](CN(C)C(=O)c2ccccc2)[C@@H](C)CN([C@@H](C)CO)C(=O)c2cc(NC(=O)Nc3ccc(C(F)(F)F)cc3)ccc2O1,inactive
14,O=C1CN(S(=O)(=O)Cc2ccccc2)C[C@H]2[C@H](c3ccc(C#Cc4ccc(F)cc4)cc3)[C@@H](CO)N12,active
15,O=c1[nH][nH]c(=S)n1C1CC1,inactive
16,CCCn1c(=O)[nH]c2nc(-c3ccc(S(=O)(=O)N4CCN(c5ccc(Cl)cc5)CC4)cc3)[nH]c2c1=O,active
17,O=C1OC2(c3ccccc31)c1cc(I)c(O)c(I)c1Oc1c2cc(I)c(O)c1I,active
18,C[C@H](CO)N1C[C@H](C)[C@H](CN(C)CC2CCCCC2)Oc2ccc(NC(=O)Nc3ccc(C(F)(F)F)cc3)cc2C1=O,active
19,CO[C@@H](C(=O)N(C)C[C@H]1OCc2ccccc2-c2c(n(C)c3ccccc23)C(=O)N([C@@H](C)CO)C[C@H]1C)c1ccccc1,inactive
20,C[C@H](CO)N1C[C@H](C)[C@H](CN(C)C(=O)Nc2ccc3c(c2)OCO3)OCCCC[C@H](C)Oc2ccc(NC(=O)CCC(F)(F)F)cc2C1=O,inactive
21,COc1ccc(S(=O)(=O)N(C)C[C@@H]2Oc3ccc(NS(=O)(=O)c4ccc(F)cc4)cc3CC(=O)N([C@H](C)CO)C[C@H]2C)cc1,inactive

row,SMILES,cytotoxicity call
1,COc1ccc(NC(=O)Nc2ccc3c(c2)C(=O)N([C@@H](C)CO)C[C@@H](C)[C@@H](CN(C)CC2CCCCC2)OCCCC[C@@H](C)O3)cc1,inactive
2,Cc1noc(C)c1S(=O)(=O)N(C)C[C@H]1Oc2ccc(NC(=O)Cn3cnnn3)cc2C(=O)N([C@@H](C)CO)C[C@H]1C,inactive
3,CCCCc1c(C)nc2ccc(Br)cc2c1SC(N)N,inactive
4,C[C@H](CO)N1C[C@H](C)[C@H](CN(C)C(=O)Cc2ccncc2)Oc2cc(C#CC3(O)CCCC3)ccc2S1(=O)=O,inactive
5,CCN(CC)C(=O)[C@@H]1C[C@@H](N)CN1S(=O)(=O)N1CCCCCC1,inactive
6,C[C@@H]1CN([C@H](C)CO)C(=O)c2cc(NC(=O)Nc3ccc(C(F)(F)F)cc3)ccc2O[C@@H](C)CCCCO[C@H]1CN(C)S(=O)(=O)c1cn(C)cn1,inactive
7,C[C@H]1CN([C@@H](C)CO)C(=O)c2c(c3ccccc3n2C)-c2ccccc2CO[C@H]1CN(C)C(=O)Nc1ccccc1,inactive
8,O=C(C[C@@H]1CC[C@H]2[C@@H](COC[C@@H](O)CN2S(=O)(=O)c2ccc(Cl)cc2)O1)NCCN1CCCC1,inactive
9,Nc1ncn([C@@H]2O[C@H](CO)[C@@H](O)[C@H]2O)c(=O)n1,active
10,COCCNC(=O)C[C@H]1CC[C@@H]2[C@H](COC[C@H](O)CN2C(=O)Nc2ccc3c(c2)OCO3)O1,inactive
11,C[C@@H]1CCCCO[C@@H](CN(C)C(=O)Cc2ccccc2)[C@H](C)CN([C@@H](C)CO)C(=O)c2cc(NS(=O)(=O)c3ccc(Cl)cc3)ccc2O1,inactive
12,OS(=O)(=O)c1ccc(cc1)/C/1=C\2/N/C(=C(\C3=N/C(=C(/c4ccc(cc4)S(=O)(=O)O)c4ccc([nH]4)/C(=C\4/C=CC1=N4)c1ccc(cc1)S(=O)(=O)O)C=C3)c1ccc(cc1)S(=O)(=O)O)C=C2,inactive
13,CCCC(=O)Nc1ccc2c(c1)C(=O)N(C)C[C@H](OC)[C@@H](C)CN(S(=O)(=O)c1cn(C)cn1)[C@@H](C)CO2,inactive
14,COc1ccccc1S(=O)(=O)N(C)C[C@@H]1OCc2cn(nn2)CCCC(=O)N([C@@H](C)CO)C[C@@H]1C,inactive
15,C=CC(=O)Nc1cccc(Nc2nc(Nc3ccc(NC4CN(CCF)C4)cc3OC)ncc2C(F)(F)F)c1,active
16,C[C@@H]1CCCCO[C@@H](CN(C)Cc2ccc(C(=O)Nc3ccccc3N)cc2)[C@@H](C)CN([C@H](C)CO)C(=O)c2cc(NC(=O)Nc3cccc4ccccc34)ccc2O1,inactive
17,Fc1ccc(Nc2ncnc3sc(-c4ccccc4)cc23)cc1,active
18,CC(=O)OC1CCC2(C)C(CCC3C2CCC2(C)C3CC3OC4(CCC(C)CO4)C(C)C32)C1 (configuration not stated),inactive
19,C[C@@H]1CN([C@H](C)CO)C(=O)Cc2cc(NC(=O)CCN3CCOCC3)ccc2O[C@@H]1CN(C)Cc1ccccc1,inactive
20,Cc1noc(C)c1NC(=O)Nc1ccc2c(c1)C(=O)N([C@@H](C)CO)C[C@H](C)[C@@H](CN(C)C(=O)Nc1c(C)noc1C)OCCCC[C@H](C)O2,inactive
21,COc1cccc(S(=O)(=O)N(C)C[C@H]2Oc3ncc(C#CC(C)C)cc3C(=O)N([C@H](C)CO)C[C@H]2C)c1,inactive

row,SMILES,cytotoxicity call
1,C[C@H]1CN([C@@H](C)CO)C(=O)Cc2cc(NS(=O)(=O)c3ccc(F)cc3)ccc2O[C@H]1CN(C)Cc1ccc(-c2ccccc2)cc1,active
2,C[C@@H]1CCCCO[C@H](CN(C)C(=O)c2ccncc2)[C@H](C)CN([C@@H](C)CO)C(=O)c2cc(NC(=O)C3CCCCC3)ccc2O1,inactive
3,COc1ccc2c3c(n(c2c1)C)[C@@H](CO)N(C[C@]13CCN(CC1)C(=O)c1ccccc1)C(=O)Nc1ccccc1F,inactive
4,Cc1noc(C)c1S(=O)(=O)Nc1ccc2c(c1)CC(=O)N([C@@H](C)CO)C[C@H](C)[C@H](CN(C)Cc1ccccc1)O2,inactive
5,C[C@@H]1CN([C@@H](C)CO)C(=O)Cc2cc(NC(=O)C3CCCCC3)ccc2O[C@H]1CN(C)S(C)(=O)=O,inactive
6,C[C@H](CO)N1C[C@H](C)[C@H](CN(C)Cc2ccc(Cl)c(Cl)c2)Oc2ccc(NS(=O)(=O)c3ccc(F)cc3)cc2CC1=O,inactive
7,Cc1ccsc1[C@@H](O)CN,inactive
8,Nc1[nH]ncc1-c1cc(Cl)ccc1Oc1cc(F)c(S(=O)(=O)Nc2cscn2)cc1Cl,inactive
9,C[C@H]1CN([C@@H](C)CO)C(=O)c2cc(NC(=O)Nc3ccc(C(F)(F)F)cc3)ccc2O[C@H]1CN(C)S(=O)(=O)c1ccc(Cl)cc1,inactive
10,C[C@@H]1CCCCO[C@H](CN(C)Cc2ccncc2)[C@@H](C)CN([C@@H](C)CO)C(=O)c2cc(NC(=O)Nc3cccc4ccccc34)ccc2O1,inactive
11,COc1ccccc1C#Cc1ccc2c(c1)O[C@@H](CN(C)Cc1cccnc1)[C@H](C)CN([C@H](C)CO)S2(=O)=O,active
12,Nc1ccccc1S(N)(=O)=O,inactive
13,COc1ccc(NC(=O)N(C)C[C@H]2OCCCC[C@@H](C)Oc3ccc(NC(=O)Nc4ccc5c(c4)OCO5)cc3C(=O)N([C@@H](C)CO)C[C@H]2C)cc1,inactive
14,C[C@H](CO)N1C[C@H](C)[C@H](CN(C)Cc2ccc(C(=O)O)cc2)Oc2ccc(NS(=O)(=O)c3cn(C)cn3)cc2C1=O,inactive
15,CC(=CCO)CCC(C)CCCC(C)CCCC(C)C (configuration not stated),active
16,C[C@H](CO)N1C[C@H](C)[C@H](CN(C)Cc2ccc(C(=O)Nc3ccccc3N)cc2)Oc2ccc(NC(=O)C3CCCCC3)cc2C1=O,inactive
17,C[C@@H]1CCCCO[C@@H](CN(C)C(=O)c2ccccc2)[C@@H](C)CN([C@H](C)CO)C(=O)c2cc(NS(=O)(=O)c3ccc(Cl)cc3)ccc2O1,inactive
18,CN1C[C@@H](O)COC[C@H]2O[C@H](CC(=O)N3CCN(c4ccccc4)CC3)CC[C@@H]21,inactive
19,C[C@H]1CN([C@@H](C)CO)C(=O)Cc2cc(NC(=O)C3CCCCC3)ccc2O[C@@H]1CN(C)Cc1ccc(-c2ccccc2)cc1,inactive
20,C[C@H](CO)N1C[C@H](C)[C@@H](CN(C)Cc2ccc(Oc3ccccc3)cc2)Oc2c(NC(=O)C3CC3)cccc2C1=O,inactive
